Test results from PubChem BioAssay AID1159580 (chemical genetic matrix, 2015).
In all, about 5,500 compounds went through this assay and about 2,000 (36%) were called active. Roughly 18% stayed inconclusive and do not appear here. Cut-off read from the data, not from the text of the source: active = normalized growth mostly below about 0.91 (no sharp cut-off); inconclusive = no clear call, values can overlap the other calls; inactive = mostly above about 0.92. This is one part of the list.

Assay: chemical genetic growth profiling, strain panel (AID 1159580);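 note: tested at 20 µM; growth read once vehicle control cultures reached saturation at 30 °C; 1 = growth at the plate median or of vehicle wells; lower values mean less growth of the strain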
Conditions: S. cerevisiae deletion strains, growth OD

Measured: normalized growth

C#Cc1cccc(N=Cc2cc(Cl)cc(Br)c2O)c1
active: locus YAR019C, strain CDC15, stronger effect = lower value 0.101 | locus YBL105C, strain PKC1, stronger effect = lower value 0.0988 | locus YBR135W, strain CKS1, stronger effect = lower value 0.128 | locus YBR136W, strain MEC1, stronger effect = lower value 0.107 | locus YBR160W, strain CDC28, stronger effect = lower value 0.134 | locus YDL017W, strain CDC7, stronger effect = lower value 0.1 | locus YDL028C, strain MPS1, stronger effect = lower value 0.108 | locus YDL101C, strain DUN1, stronger effect = lower value 0.165 | locus YDL108W, strain KIN28, stronger effect = lower value 0.122 | locus YDL214C, strain PRR2, stronger effect = lower value 0.103 | locus YDR052C, strain DBF4, stronger effect = lower value 0.451 | locus YDR054C, strain cdc34, stronger effect = lower value 0.482 | locus YDR226W, strain ADK1, stronger effect = lower value 0.534 | locus YDR477W, strain SNF1, stronger effect = lower value 0.117 | locus YER123W, strain YCK3, stronger effect = lower value 0.112 | locus YER133W, strain GLC7, stronger effect = lower value 0.114 | locus YFL009W, strain cdc4, stronger effect = lower value 0.108 | locus YFL029C, strain CAK1, stronger effect = lower value 0.0962 | locus YFR003C, strain YPI1, stronger effect = lower value 0.11 | locus YFR019W, strain FAB1, stronger effect = lower value 0.107 | locus YFR028C, strain CDC14, stronger effect = lower value 0.104 | locus YGR040W, strain KSS1, stronger effect = lower value 0.13 | locus YGR052W, strain FMP48, stronger effect = lower value 0.127 | locus YGR092W, strain DBF2, stronger effect = lower value 0.114 | locus YHR030C, strain SLT2, stronger effect = lower value 0.127 | locus YHR079C, strain IRE1, stronger effect = lower value 0.125 | locus YHR082C, strain KSP1, stronger effect = lower value 0.157 | locus YHR205W, strain SCH9, stronger effect = lower value 0.021 | locus YIL147C, strain SLN1, stronger effect = lower value 0.112 | locus YJL095W, strain BCK1, stronger effect = lower value 0.135 | locus YJL128C, strain PBS2, stronger effect = lower value 0.257 | locus YJL157C, strain FAR1, stronger effect = lower value 0.0902 | locus YJR016C, strain ILV3, stronger effect = lower value 0.103 | locus YJR066W, strain TOR1 (second series), stronger effect = lower value 0.109 | locus YJR066W, strain TOR1, stronger effect = lower value 0.137 | locus YKL048C, strain ELM1, stronger effect = lower value 0.129 | locus YKL067W, strain YNK1, stronger effect = lower value 0.109 | locus YKL101W, strain HSL1, stronger effect = lower value 0.128 | locus YKL193C, strain SDS22, stronger effect = lower value 0.108 | locus YKL203C, strain TOR2, stronger effect = lower value 0.113 | locus YLR113W, strain HOG1, stronger effect = lower value 0.132 | locus YLR133W, strain CKI1, stronger effect = lower value 0.106 | locus YLR403W, strain SFP1, stronger effect = lower value 0.0146 | locus YML070W, strain DAK1, stronger effect = lower value 0.13 | locus YMR001C, strain CDC5, stronger effect = lower value 0.0999 | locus YMR205C, strain PFK2 (second series), stronger effect = lower value 0.12 | locus YMR277W, strain FCP1, stronger effect = lower value 0.108 | locus YNL006W, strain LST8, stronger effect = lower value 0.0957 | locus YNL020C, strain ARK1, stronger effect = lower value 0.11 | locus YNL161W, strain CBK1, stronger effect = lower value 0.107 | locus YNL183C, strain NPR1, stronger effect = lower value 0.156 | locus YNL207W, strain RIO2, stronger effect = lower value 0.119 | locus YNL222W, strain SSU72, stronger effect = lower value 0.095 | locus YNL307C, strain MCK1 (second series), stronger effect = lower value 0.114 | locus YOL078W, strain AVO1, stronger effect = lower value 0.104 | locus YOL136C, strain PFK27, stronger effect = lower value 0.1 | locus YOR061W, strain CKA2, stronger effect = lower value 0.115 | locus YOR119C, strain RIO1, stronger effect = lower value 0.11 | locus YOR231W, strain MKK1, stronger effect = lower value 0.119 | locus YOR329C, strain SCD5, stronger effect = lower value 0.0917 | locus YPL031C, strain PHO85, stronger effect = lower value 0.116 | locus YPL153C, strain RAD53, stronger effect = lower value 0.127 | locus YPL204W, strain HRR25, stronger effect = lower value 0.13 | locus YPL209C, strain IPL1, stronger effect = lower value 0.102 | locus YPL256C, strain CLN2, stronger effect = lower value 0.16 | locus YPR025C, strain CCL1, stronger effect = lower value 0.101 | strain NNK1, stronger effect = lower value 0.108 | strain TSCII, stronger effect = lower value 0.102

O=C(NCC1CCCCN1)c1cc(OCC(F)(F)F)ccc1OCC(F)(F)F (stereo not given)
inactive: locus YAL040C, strain CLN3, stronger effect = lower value 0.988 | locus YCL061C, strain MRC1 (second series), stronger effect = lower value 1 | locus YDR150W, strain NUM1, stronger effect = lower value 1.01 | locus YDR363W, strain ESC2, stronger effect = lower value 1.01 | locus YER002W, strain NOP16, stronger effect = lower value 0.987 | locus YGR229C, strain SMI1, stronger effect = lower value 1.03 | locus YNL175C, strain NOP13, stronger effect = lower value 0.989 | locus YNL197C, strain WHI3, stronger effect = lower value 0.986 | locus YNL224C, strain SQS1, stronger effect = lower value 1.04 | locus YNL322C, strain KRE1, stronger effect = lower value 0.995 | locus YOR083W, strain WHI5 (second series), stronger effect = lower value 1.01 | locus YPL241C, strain CIN2, stronger effect = lower value 0.998
